According to PubChem BioAssay (NCI):
About 79,000 compounds went through this panel and 15% of them were active in at least one assay; those are over-represented in the sample as a whole. Activity calls are given as the source filed them. No stated cut-off is given here; in the data, active means growth inhibition above about 70%; inactive means the rest.

What was measured:
[1] = NCI Yeast Anticancer Drug Screen. Data for the rad50 strain (AID 155);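 further: 0% = growth of vehicle-only cultures of the same strain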; conditions: S. cerevisiae rad50 strain growth inhibition; at 50.0 µM; stronger effect = higher value
How it was run: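 Growth of the mutant yeast was measured after compound exposure and referenced to vehicle-treated cultures.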

[2] = NCI Yeast Anticancer Drug Screen. Data for the mec2-1 strain (AID 157); conditions: S. cerevisiae mec2-1 strain, at 50.0 µM, stronger effect = higher value
How it was run: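 Vehicle-treated cultures served as reference for growth inhibition of compound-exposed mec2-1 yeast.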

[3] = NCI Yeast Anticancer Drug Screen. Data for the sgs1 mgt1 strain (AID 161);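 further: 0% = growth of cultures given vehicle only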; conditions: S. cerevisiae sgs1 mgt1 strain, at 50.0 µM, stronger effect = higher value
How it was run: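 Genetically altered yeast, compound exposure, growth inhibition relative to vehicle.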

[4] = NCI Yeast Anticancer Drug Screen. Data for the cln2 rad14 strain (AID 165);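 further: 0% = growth equal to vehicle treated cultures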; conditions: S. cerevisiae cln2 rad14 strain, at 50.0 µM, stronger effect = higher value
How it was run: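 Each compound was tested on cln2 rad14 yeast. Inhibition of growth was calculated against vehicle-exposed controls.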

[5] = NCI Yeast Anticancer Drug Screen. Data for the bub3 strain (AID 167); conditions: S. cerevisiae bub3 mutant strain, at 50.0 µM, stronger effect = higher value
How it was run: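 Whole-cell yeast assay. The mutant strain was incubated with compounds, and growth inhibition was determined by comparison with vehicle-treated cells.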

[6] = NCI Yeast Anticancer Drug Screen. Data for the mlh1 rad18 strain (AID 175); conditions: S. cerevisiae mlh1 rad18 strain growth inhibition; at 50.0 µM; stronger effect = higher value
How it was run: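 Vehicle-treated cultures served as the reference for growth inhibition in a yeast strain carrying DNA damage repair alterations exposed to each compound.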

Measured: growth inhibition

CC(C)OC(=S)S.[Cu+2]
inactive: [1] -7% | [2] -6.7% | [3] -2.4% | [4] -31.6% | [5] -15.2% | [6] 2.4%

CCOc1ccc2c(N/N=C/c3ccc(N(CCCl)CCCl)cc3)cc(C)nc2c1
active: [1] 96.3% | [2] 97.6% | [3] 97.3% | [4] 97.8% | [5] 95.7% | [6] 96.3%

CCOC(CBr)OCC
inactive: [1] 14.4% | [2] -4.75% | [3] 0.45% | [4] -25.7% | [5] 7.55% | [6] 20.8%

c1cnc[c]([Hg][c]2cccnc2)c1
active: [4] 73.5% | [5] 88.8%
inactive: [1] 40.1% | [2] 56.5% | [3] 37.2% | [6] 53.4%

O=C([O-])CC(=O)[O-].O=C([O-])CC(=O)[O-].[K+].[Pd+2]
inactive: [1] 14.2% | [2] 19.1% | [3] 28.2% | [4] 26.6% | [5] 11.5% | [6] 16.2%

CCOP(=O)(OCC)/C(C#N)=C/c1cc(O)ccc1O
inactive: [1] -34.2% | [2] -35.1% | [3] -51.9% | [4] -10.2% | [5] -47.9% | [6] -45.8%

O=[P+](O)O[P+](=O)O.O=[P+](O)O[P+](=O)O.O=[P+](O)O[P+](=O)O.O=[P+](O)O[P+](=O)O.[Cl][Pt].[Cl][Pt]
inactive: [1] -2.05% | [2] 27.8% | [3] 26.2% | [4] -32.5% | [5] 18.1% | [6] 12.9%

CN(C)C(=O)Oc1c(Cl)cc(S(=O)(=O)F)cc1Cl
inactive: [1] 26.4% | [2] 0.8% | [3] 12.7% | [4] 12.8% | [5] 2.65% | [6] 12.4%

c1ccc(C[n+]2ccc(-c3ccccc3)cc2)cc1
inactive: [1] -5.75% | [2] 5.5% | [3] -0.35% | [4] -7.25% | [5] -7.15% | [6] -19.5%

CCCCNC(c1ccc(OC)cc1)C(O)c1ccc(OC)cc1 (stereo not drawn)
inactive: [1] 2.35% | [2] -17.3% | [3] -2.95% | [4] -25.6% | [5] 7.1% | [6] -14.1%

CN(C)C(=O)C1(c2ccccc2)CCNCC1
inactive: [1] 19.4% | [2] -1.7% | [3] 3.25% | [4] 1% | [5] 1.2% | [6] -4.2%

O=C(SCC(NSc1ccccc1[N+](=O)[O-])C(=O)O)c1ccccc1 (stereo not drawn)
inactive: [2] 56.6% | [4] 8.45% | [5] 6.5% | [6] 47.9%
active: [1] 88.5% | [3] 75.4%

C=CCN(CC=C)C(Cc1ccccc1)c1ccccc1 (stereo not drawn)
inactive: [1] 2.95% | [2] -7.75% | [3] -5.85% | [4] -5.6% | [5] 11.3% | [6] -5.95%

CC(=O)NC(Cc1ccc(N(CCCl)CCCl)cc1)C(=O)NC(CC(C)C)C(=O)O (stereo not drawn)
inactive: [1] 2.85% | [2] 22.6% | [3] -4.15% | [4] 5.75% | [5] 2.7% | [6] 21.7%

CCN(CCCl)c1ccc(NC(=O)c2cc(C(=O)NCCN(C)C)cc(C(=O)Nc3ccc(N(CC)CCCl)cc3)c2)cc1
inactive: [1] 35% | [2] -23.9% | [3] -15.8% | [4] 2.95% | [5] -1.4% | [6] 12.5%

BrC(Br)c1cccc(C(Br)Br)c1
inactive: [1] 55.7% | [2] 37.8% | [3] 27.1% | [4] 37.5% | [5] 64% | [6] 56.6%

CCCC1NCCOC1(O)c1ccccc1 (stereo not drawn)
inactive: [1] -11.2% | [2] -8.35% | [3] -1% | [4] -16.4% | [5] 3.35% | [6] -33.8%

C=COC(=O)NC(C(=O)O)C(C)CC (stereo not drawn)
inactive: [1] 43.1% | [2] 18.6% | [3] 44.4% | [4] 24.9% | [5] -5.35% | [6] 34.9%
